From PubChem BioAssay (NCI)
Compounds without any hit were thinned out: in the full panel of roughly 79,000, 15% have a hit. Cut-off read from the data, not from the text of the source: active = growth inhibition above about 70%; inactive = the rest. Where a SMILES comes first, the peptide text is derived from it. [ ]: non-standard residue; d: D form. The star is where a group is joined. ξ: configuration not given here. NMeY = CN[C@@H](Cc1ccc(O)cc1)C(=O)O; Cbz = O=C(OCc1ccccc1)*; ξA = CC(N)C(=O)O

Key:
[1] = NCI Yeast Anticancer Drug Screen. Data for the rad50 strain (AID 155);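 note: 0% = growth of vehicle-only cultures of the same strain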; conditions: S. cerevisiae rad50 strain growth inhibition; at 50.0 µM; hits give high values
How it was run: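 Relative growth inhibition (compound vs vehicle) was measured in yeast with a defined repair-gene alteration.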

[2] = NCI Yeast Anticancer Drug Screen. Data for the mec2-1 strain (AID 157); conditions: S. cerevisiae mec2-1 strain, at 50.0 µM, hits give high values
How it was run: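 Mutant yeast (mec2-1) grown with compound; growth inhibition relative to vehicle control reported.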

[3] = NCI Yeast Anticancer Drug Screen. Data for the sgs1 mgt1 strain (AID 161);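 note: 0% = growth of cultures given vehicle only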; conditions: S. cerevisiae sgs1 mgt1 strain, at 50.0 µM, hits give high values
How it was run: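 Growth of a repair-deficient yeast mutant was monitored after compound treatment and expressed as inhibition relative to vehicle-treated cultures.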

[4] = NCI Yeast Anticancer Drug Screen. Data for the cln2 rad14 strain (AID 165);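 note: 0% = growth equal to vehicle treated cultures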; conditions: S. cerevisiae cln2 rad14 strain, at 50.0 µM, hits give high values
How it was run: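 Readout is yeast growth inhibition versus vehicle-treated controls, using a strain with cln2 and rad14 alterations exposed to compound.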

[5] = NCI Yeast Anticancer Drug Screen. Data for the bub3 strain (AID 167); conditions: S. cerevisiae bub3 mutant strain, at 50.0 µM, hits give high values
How it was run: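 Screening used yeast with an engineered genetic alteration affecting cell cycle control. Compound-exposed cultures were compared with vehicle cultures, and reduced growth was taken as inhibition.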

[6] = NCI Yeast Anticancer Drug Screen. Data for the mlh1 rad18 strain (AID 175); conditions: S. cerevisiae mlh1 rad18 strain growth inhibition; at 50.0 µM; hits give high values
How it was run: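 Genetically defined yeast (DNA repair-deficient) exposed to compounds; growth inhibition determined relative to vehicle.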

Measured: growth inhibition

CC(=O)OC12c3ccccc3-c3ccccc3C1C1C(=O)N(C)C(=O)C12Cl (stereo not given)
inactive: [1] -13.4% | [2] -22.2% | [3] -12.2% | [4] 10.4% | [5] 36.5% | [6] 13.2%

Nn1c(-c2ccccc2)n[nH]c1=O
inactive: [1] 18.7% | [2] -15.7% | [3] 16.5% | [4] 25.9% | [5] 3.25% | [6] 9.45%

C=C(C)C(=O)O[C@H]1CC2=C[C@@H](C[C@@]3(C)O[C@@H]3[C@H]3OC(=O)C(=C)[C@@H]31)OC2=O
inactive: [1] -8.35% | [2] 10.1% | [3] 22.2% | [4] 6.4% | [5] -10% | [6] -5.15%

CNC1C(CO)OC(n2cnc3c(N)ncnc32)C1O (stereo not given)
inactive: [1] 1.85% | [2] -9.55% | [3] 3.75% | [4] -60.8% | [5] 2.75% | [6] -13.2%

CC(=O)Nc1[nH]ncc1C#N
inactive: [1] 3.05% | [2] -8% | [3] -0.2% | [4] -12.4% | [5] 13.3% | [6] 18%

C/C(=N\[N+](C)(C)C)c1ccc(C)c(C)c1
inactive: [1] 9.45% | [2] -38% | [3] -23.2% | [4] 17.9% | [5] -56.2% | [6] -5%

CC(C)(C)COc1ccc2c(c1)C1=NC2=NC2=NC(=NC3=NC(=NC4=NC(=N1)c1ccc(OCC(C)(C)C)cc14)c1ccc(OCC(C)(C)C)cc13)c1ccc(OCC(C)(C)C)cc12
inactive: [1] 12.8% | [2] 1.1% | [3] -10.1% | [4] -14.6% | [5] -5.45% | [6] 18.4%

O=CN(CCO)CCO
inactive: [1] -1.6% | [2] 1.25% | [3] -3.5% | [4] 11.1% | [5] 7.35% | [6] -4.2%

COc1ccc(C[C@@H](C(=O)N[C@@H](C)C(N)=O)N(C)C(=O)[C@@H]2CCCN2C(=O)[C@H](CC(C)C)NC(=O)C(C)NC(=O)OCc2ccccc2)cc1 (stereo not given in full) (Cbz-[ξA]LP[NMeY](Me)A-NH2)
inactive: [1] 29.1% | [2] 28.9% | [3] -7.95% | [4] -4% | [5] -38.2% | [6] -44.2%

CCOC(=O)C(c1ccc(C)cc1)C(Cl)(Cl)Cl (stereo not given)
inactive: [1] 2.45% | [2] -9.55% | [3] 3.85% | [4] -1.05% | [5] -11.5% | [6] 26.4%

CCOC(=O)[C@H]1CSC[C@@H](C(=O)OC)N1
inactive: [1] -13.6% | [2] -4.7% | [3] -10.6% | [4] 4.45% | [5] 5.15% | [6] -4.9%

Cc1nnc2n1N=C(c1ccc(-c3ccc([N+](=O)[O-])cc3)o1)CS2
inactive: [1] 10.7% | [2] 3.1% | [3] -1.75% | [4] 12.1% | [5] -25.8% | [6] 10.8%

C=CC(C)n1cnc2c1c(=O)n(C)c(=O)n2C (stereo not given)
inactive: [1] -5.1% | [2] -9.35% | [3] -11.2% | [4] -35% | [5] -5.4% | [6] 2.8%

CC(CCCSC(=N)N)SC(=N)N (stereo not given)
inactive: [1] 4.9% | [2] -3.5% | [3] -0.3% | [4] 24.2% | [5] -2.2% | [6] 12.6%

CP1(=O)CC(=O)CCCCC(=O)C1
inactive: [1] 2.25% | [2] -1.6% | [3] -1.2% | [4] -25.8% | [5] 42.7% | [6] 19.6%

COc1cc(/C=C2\C=Nc3ccccc32)ccc1O
inactive: [1] 27.8% | [2] 23.9% | [3] 38% | [4] 20.3% | [5] 40.3% | [6] 35.7%

O=N/C(=C(\c1ccccc1)N1CCOCC1)c1ccccc1
inactive: [1] -10.2% | [2] 11.8% | [3] 9.6% | [4] -2.45% | [5] -20.6% | [6] 6.45%

CCC(CC)OC(=O)Nc1cccc2ccccc12
inactive: [1] -16.4% | [2] -9.65% | [3] -5.75% | [4] -55% | [5] 4.9% | [6] -14.6%

CC(C)(C)OC(=O)NC(Cc1ccccc1)C(=O)OCN1C(=O)C2C3C=CC(C2C1=O)C1C2C(=O)N(COC(=O)C(Cc4ccccc4)NC(=O)OC(C)(C)C)C(=O)C2C31 (stereo not given)
inactive: [1] 26.8% | [2] -4.1% | [3] -0.5% | [4] -6.55% | [5] 8.25% | [6] 20.4%

C=C(C)C1CC=C(C)/C(=N\O)C1 (stereo not given)
inactive: [1] -5.15% | [2] -9.9% | [3] -17.4% | [4] 3.05% | [5] 15% | [6] -5.6%
